Results with a measured potency or affinity are listed apart. Records with an inconclusive call do not appear. Calls of active or inactive are those of the source.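 The calls were made as follows: active = in every test run, a fitted half-maximal concentration for signal decrease at or below twice the highest tested concentration; inconclusive = runs disagree, flat 30 to 70% decrease, or poor fit; inactive = the rest.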

A short description of the experiment: activation of miR-122 Renilla sensor silencing – cell-based, Huh7 psiCHECK-miR122, Renilla luciferase, cherry-picked, dose response (AID 651956).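 Also: Renilla luciferase from a miR-122 sensor reporter so lower signal means miR-122 activation.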 As to conditions: Huh7 psiCHECK-miR122 Renilla luciferase reporter, 48 h; series mostly up to 35 µM.
With `CCCNC(=O)C[C@H]1CC[C@@H]2[C@@H](COc3ccc(NC(=O)c4ccc5c(c4)OCO5)cc3C(=O)N2C)O1`, the result was inactive. For `CN1C(=O)c2cc(NC(=O)C3CC3)ccc2OC[C@@H]2O[C@H](CC(=O)NC3CCC3)CC[C@H]21`, the compound was called inactive.

For `CN1C(=O)c2cc(NC(=O)c3cccs3)ccc2OC[C@H]2O[C@@H](CC(=O)NCCN3CCCCC3)CC[C@H]21`, the call was inactive.

`CCOc1cc(C(=O)NC(C)COC)cc(OCC)c1OCC` (centres undefined): the result was inactive.

As to `COc1cccc(-c2nn(-c3ccccc3)cc2CO)c1`, the compound was called inactive. Under `CNC(=O)C[C@H]1CC[C@@H]2[C@H](COc3ccc(NC(=O)NC(C)C)cc3C(=O)N2C)O1` stands “inactive”. For `CNC(=O)C[C@@H]1CC[C@@H]2[C@@H](COc3ccc(NC(=O)c4ccccc4F)cc3C(=O)N2C)O1`, the outcome was inactive. With `C[C@@H]1CN([C@H](C)CO)S(=O)(=O)c2ccc(C3=CCCCC3)cc2O[C@@H]1CN(C)C(=O)Nc1ccc2c(c1)OCO2` the entry was “inactive”; with `CC(=O)N1[C@H](CN(C(=O)c2ccc(F)cc2)C(C)C)[C@@H](c2ccccc2)[C@@H]1CO`, “inactive”; with `CCOC(=O)CSc1nnnn1-c1cccc2ccccc12`, “inactive”. With `C/C=C/c1ccc([C@@H]2[C@@H](CO)N(S(C)(=O)=O)[C@H]2CN(C)C(=O)CC)cc1` the entry was “inactive”; with `CC(C)C(=O)Nc1ccc2c(c1)C(=O)N(C)[C@@H]1CC[C@H](CC(=O)NCC3CC3)O[C@H]1CO2`, “inactive”. With `Cc1ccccc1-c1nc(CN2CCCC(C(=O)NCCCN3CCOCC3)C2)c(C)o1` (centres undefined) the entry was “inactive”; with `COCC(=O)NC[C@H]1[C@@H](c2ccc(C3=CCCC3)cc2)[C@H](CO)N1C(=O)C1CC1`, “inactive”. Consider `O=C(Nc1ccc(CN2CCOCC2)cc1)c1ccc(-c2ccc(Cl)cc2Cl)o1`, for which the outcome was inactive. Under `COc1cccc(CNC(=O)C[C@H]2CC[C@@H]3[C@@H](COc4ccc(NC(C)=O)cc4C(=O)N3C)O2)c1` stands “inactive”.

Turning to `CC(=O)c1ccc(Nc2nc3ccc(C)cc3n3cnnc23)cc1`, the compound was called inactive. On to `COCC(=O)Nc1ccc2c(c1)C(=O)N(C)[C@@H]1CC[C@H](CC(=O)NCCCN(C)C)O[C@H]1CO2`, for which the outcome was inactive. With `O=C(Nc1ncc(Cc2cccc(C(F)(F)F)c2)s1)c1ccc(-c2cccc([N+](=O)[O-])c2)o1` the entry was “inactive”; with `CN1C(=O)c2cc(NC(=O)c3cccc(F)c3)ccc2OC[C@@H]2O[C@H](CC(=O)NC3CCC3)CC[C@@H]21`, “inactive”. On to `C/C=C/c1ccc([C@@H]2[C@@H](CO)N[C@@H]2CN(C(=O)C2CCCC2)C(C)C)cc1`, for which the outcome was inactive.

Regarding `CCCNC(=O)Nc1ccc2c(c1)C(=O)N(C)[C@@H]1CC[C@H](CC(=O)NCC3CCCCC3)O[C@H]1CO2`, the call was inactive. Under `C/C=C/c1ccc([C@@H]2[C@H](CO)N(Cc3ccccn3)[C@H]2CNC(=O)CC)cc1` stands “inactive”; under `COc1cc2nc(C3CCC3)n(NC(=O)C3CCCC(OC)C3)c(=O)c2cc1OC` (centres undefined), “inactive”. With `CO[C@@H]1CN(C)C(=O)c2ccc(NS(=O)(=O)c3ccc(C)cc3)cc2OC[C@@H](C)N(C(=O)NC(C)C)C[C@H]1C` the entry was “inactive”.

Regarding `CNC(=O)C[C@H]1CC[C@@H]2[C@H](COc3ccc(NC(=O)C(C)C)cc3C(=O)N2C)O1`, the outcome was inactive. In the case of `COc1cccc(C(=O)Nc2ccc3c(c2)C(=O)N(C)[C@H]2CC[C@H](CC(=O)NCc4ccc(F)cc4)O[C@H]2CO3)c1`, the result was inactive. For the compound `COc1ccc(-c2nc(NC(=O)CSc3nnc(C)s3)ns2)cc1`, the result was inactive. Consider `CN(C(=O)c1ccccc1Cl)C1CCCCC1`, for which the result was inactive. With `CN1C(=O)c2cc(NC(=O)c3ccno3)ccc2OC[C@H]2O[C@@H](CC(=O)NCC3CC3)CC[C@@H]21` the entry was “inactive”; with `C/C=C/c1ccc([C@@H]2[C@@H](CN(C(=O)COC)C(C)C)N(C(C)=O)[C@H]2CO)cc1`, “inactive”. In the case of `C=CCNC(=S)NNC(=O)c1cccn(Cc2ccc(Cl)c(Cl)c2)c1=O`, the compound was called inactive. Regarding `CC(C)Oc1ccc(CNCCC2(C(C)C)CCOC(C)(C)C2)cc1` (centres undefined), the result was inactive. `COc1ccc(CN2CCc3c([nH]c4ccccc34)C2)c(OC)c1C`: the compound was called inactive. With `CO[C@H]1CN(C)C(=O)c2ccc(NS(C)(=O)=O)cc2OC[C@H](C)N(C(=O)CN(C)C)C[C@H]1C`, the outcome was inactive. With `Cc1nnsc1Sc1cccc(C(F)(F)F)c1` the entry was “inactive”.

With `CC(C)C(=O)Nc1ccc2c(c1)C(=O)N(C)[C@H]1CC[C@@H](CC(=O)NCc3ccccc3F)O[C@H]1CO2`, the compound was called inactive. As for `C/C=C/c1ccc([C@H]2[C@@H](CO)N[C@@H]2CN(CC(C)C)C(=O)c2ccccn2)cc1`, the call was inactive. On to `C[C@H](O)C#Cc1ccc2c(c1)O[C@@H](CN(C)Cc1ccc(-c3ccccc3)cc1)[C@H](C)CN([C@H](C)CO)S2(=O)=O`, for which the compound was called inactive.

These data come from PubChem BioAssay AID651956 (Broad Institute, 2012).
